Marburg entry inh – Marburg virus entry inhibition | Marburg virus pseudotyped entry inhibition, cell reporter | Potency, µM (top dose mostly 37.8 µM), for the others: at the top dose activity change, negative = inhibition, hits mostly inhibitors | hit rate 1.8% among 300,000 | AID 540276; calls by dose curve; tested in HEK293 cells; further: potency means the concentration at half of the fitted maximal effect
LASV entry inh – inhibitors of Lassa virus binding or cell entry; hit rate 1.2% among 300,000; Lassa virus pseudotype entry inhibition, cell reporter; Potency, µM (top dose mostly 37.9 µM), for the others: at the highest dose activity change, negative = inhibition, hits mostly inhibitors; calls by dose curve; tested in HEK293 cells; further: potency means the concentration at half of the fitted maximal effect; nearly all actives have a fitted effect of over 50% in size
VACV mCherry inh – inhibitors of vaccinia virus infection (mCherry reporter signal) | Vaccinia virus mCherry reporter infection, fluorescence | AID 720579 | Potency, µM (highest dose often 36.5 µM), inactives show top-dose activity change, negative = inhibition, usual class: inhibitors | hit rate 0.63% among 310,000; calls by dose curve; tested in A549 cells; further: potency means the concentration at half of the fitted maximal effect; nearly all actives have a fitted effect of over 35% in size
HCMV antiviral – inhibitors of human cytomegalovirus; HFF cells, HCMV-luciferase reporter, 72 h; hits give low values; hit rate 4.5% among 410,000; activity change, negative = inhibition, % at 57.5 µM; in the data active means activity change below about -60%; inconclusive means no clear call, values can overlap the other calls; inactive means above about -39%
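Steps: HFFs plated, 16 h 37C; compounds added; HCMV-luciferase added to MOI 1 PFU/cell; 72 h 37C; OneGlo reagent, 5 min room temperature; luminescence read, normalized to controls.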
HCV inhibitor – inhibitors of hepatitis C virus infection; Huh7.5.1 HCVcc-Cre infection, luciferase reporter, 44 h; Potency, µM (titrated, usually from 41.8 µM), without a hit: at the highest dose activity change, negative = inhibition, usual class: inhibitors; hit rate 3.4% among 340,000; active means well fitted inhibition curve with a large enough effect; inconclusive means small, poorly fitted or top-dose-only effect, or another doubt; inactive means no such curve, though single readings can be large or run the other way; further: potency means the concentration at half of the fitted maximal effect
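Cells seeded at 1,000/well and cultured 4 h, then compounds added followed by HCVcc-Cre virus (~0.5 moi). After 44 h further culture, luciferase substrate was added, plates held 15 min at room temperature, and luminescence read for 15 sec.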
VACV Venus inh – vaccinia inhibition (Venus reporter); hit rate 0.46% among 330,000; Vaccinia virus Venus reporter expression, fluorescence; AID 720580; Potency, µM (series often up to 36.5 µM), for inactives: at the top dose activity change, negative = inhibition, actives largely listed as inhibitors; calls by dose curve; tested in A549 cells; further: potency means the concentration at half of the fitted maximal effect; nearly all actives have a fitted effect of over 30% in size
* hit, by the source's call; ! = not active in a repeat; [ ] = remark or other dose. Hits are enriched below; roughly 7.8% of the tested compounds scored in any of these assays. On the % scale 0 is the no-effect control and ±100 the full control effect.

What do the screens show for `COc1cc(CN2CCN(S(=O)(=O)c3ccc(NC(C)=O)cc3)CC2)cc(OC)c1OC`?
LASV entry inh: -2%[46.1 µM]; VACV mCherry inh: -12%; HCMV antiviral: -106*; VACV Venus inh: -6%

How did Cc1cc(N2CCN(C)CC2)nc2ccc(NC(=O)Nc3cccc(Cl)c3)cc12 do in these assays?
LASV entry inh: inconclusive; VACV mCherry inh: 14%; HCMV antiviral: -99*; VACV Venus inh: -24%

Results for CCOc1ncccc1C(=O)NCc1ccc(C)cc1 ?
Marburg entry inh: -3%; LASV entry inh: -9%; VACV mCherry inh: -9%; HCMV antiviral: -32; HCV inhibitor: 10%; VACV Venus inh: -15%

Results for NC(COCc1ccccc1)c1csc(NC(=O)Nc2cccc(C(F)(F)F)c2)n1 (stereo not drawn) ?
VACV mCherry inh: -24%; HCMV antiviral: -100*; VACV Venus inh: inconclusive

What do the screens show for `CCSc1nc(C2CC2)cc(-c2cccs2)c1C#N`?
Marburg entry inh: 2%; LASV entry inh: -1%; VACV mCherry inh: -1%; HCMV antiviral: -32; HCV inhibitor: 7.9µM*; VACV Venus inh: -4%

Results for Nc1cc(=O)[nH]c(=O)n1CCCc1ccccc1 ?
Marburg entry inh: -2%[46.1 µM]; LASV entry inh: -6%[46.1 µM]; VACV mCherry inh: -5%; HCMV antiviral: -73*; HCV inhibitor: 1%; VACV Venus inh: -9%

What do the screens show for `CC(=O)n1cc(N(C(=O)CCl)c2ccc(C)cc2)c2ccccc21`?
Marburg entry inh: 7.1µM*; LASV entry inh: inconclusive; VACV mCherry inh: -10%; HCMV antiviral: -97*; HCV inhibitor: 1.6µM*; VACV Venus inh: -19%

Results for COCOc1c2c(c(OCOC)c3c(OCOC)cccc13)C(=NNS(C)(=O)=O)C1=C2CCCC1 ?
Marburg entry inh: 1%[14.2 µM]

How did COc1cccc(OC)c1OC[C@H](C)CNC[C@@H]1CCCO1 do in these assays?
Marburg entry inh: -13%

Results for CCOCCCn1c(SCC(=O)Nc2ccc(F)cc2)nc2c(sc3ccccc32)c1=O ?
LASV entry inh: 0%[46.1 µM]; VACV mCherry inh: -17%; HCMV antiviral: -13; VACV Venus inh: -22%

What do the screens show for `Cc1cc(C)cc(NC(=O)CSc2nc(=O)[nH]c3c2CCC3)c1`?
LASV entry inh: -2%[46.1 µM]; VACV mCherry inh: -1%[7.34 µM]; HCMV antiviral: -37; VACV Venus inh: -3%[7.34 µM]

How did Cc1c(CN2CCOc3c(O)cc(-c4nc5ccccc5s4)cc3C2)cnn1C do in these assays?
VACV mCherry inh: -25%; VACV Venus inh: -13%

What do the screens show for `CCOc1ccc(C(=O)NCc2ccc3c(c2)CCN3C(=O)c2ccccc2)cc1`?
LASV entry inh: 18%[46.1 µM]; VACV mCherry inh: inactive; HCMV antiviral: -32; VACV Venus inh: -8%

Results for CCc1ccc(NC(=O)CSc2nnc(-c3cc4occc4n3C)n2-c2ccccc2C)cc1 ?
LASV entry inh: inconclusive; VACV mCherry inh: -17%; HCMV antiviral: 27; VACV Venus inh: -13%

What do the screens show for `Cc1ccc(NC(=O)c2ccc(Cl)c(NC(=O)c3cccs3)c2)cc1`?
HCMV antiviral: 37; HCV inhibitor: 13µM*

What do the screens show for `Cc1cnc(C)c(-c2cccc3c2OC(CNC(=O)C[C@@H]2C[C@@H](C)NC(=S)N2)C3)n1` (stereo partly drawn)?
VACV mCherry inh: -10%; VACV Venus inh: 3%

What do the screens show for `COc1ccc(OC)c(CCNC(=O)c2c(C)nn(-c3ccc(F)cc3)c2-n2cccc2)c1`?
LASV entry inh: inconclusive; VACV mCherry inh: -9%; HCMV antiviral: -33; VACV Venus inh: 0%

What do the screens show for `CN(C)CCCN(C(=O)c1cc2ccccc2oc1=O)c1nc2ccc(F)cc2s1`?
Marburg entry inh: -7%; LASV entry inh: 7%; VACV mCherry inh: inactive; HCMV antiviral: -12; HCV inhibitor: inconclusive; VACV Venus inh: -4%

What do the screens show for `CC(C)C(=O)N1CCN(c2ccccc2NC(=O)COc2ccc(C3CCCCC3)cc2)CC1`?
Marburg entry inh: 7.9µM*; LASV entry inh: -12%; VACV mCherry inh: -17%; HCV inhibitor: inconclusive; VACV Venus inh: inconclusive

Results for Cc1ccccc1CN1CCCN(CC(=O)Nc2c(C)cccc2C)S1(=O)=O ?
LASV entry inh: 0%[46.1 µM]; VACV mCherry inh: -7%; HCMV antiviral: 4; VACV Venus inh: 2%

What do the screens show for `CC1(C)C=Cc2c(c3c(c4c(=O)c(-c5ccc(O)cc5)coc24)OC(C)(C)CC3)O1`?
VACV mCherry inh: -29%; HCMV antiviral: -20; HCV inhibitor: -60%; VACV Venus inh: -25%

How did OC1(c2ccccc2)CN(c2ccccc2)C2=[N+]1CCS2 (stereo not drawn) do in these assays?
Marburg entry inh: -18%; LASV entry inh: -5%; VACV mCherry inh: -4%; HCMV antiviral: -62*; HCV inhibitor: inconclusive; VACV Venus inh: -12%

What do the screens show for `CN(C)CCN(C(=O)c1ccc2c(c1)CCCC2)c1nc2cc3c(cc2s1)OCCO3`?
Marburg entry inh: inconclusive; LASV entry inh: inconclusive; VACV mCherry inh: -7%; HCMV antiviral: -35; HCV inhibitor: inconclusive; VACV Venus inh: -28%

Results for Cn1ccc2c(-c3ccc(F)cc3)cc3c(c21)C1CCC3O1 (stereo not drawn) ?
LASV entry inh: 1%[46.1 µM]

How did O=S(=O)(NCCSc1nnnn1-c1ccccc1)c1ccc(F)cc1 do in these assays?
Marburg entry inh: -17%[46.1 µM]; LASV entry inh: -23%[46.1 µM]; VACV mCherry inh: -7%; HCMV antiviral: -61*; VACV Venus inh: -8%

What do the screens show for `COc1ccc(N2C(=O)C(CN3CCN(C)CC3)C2c2ccccc2)cc1` (stereo not drawn)?
Marburg entry inh: inconclusive; LASV entry inh: 0%; HCMV antiviral: -23; HCV inhibitor: 35µM*

What do the screens show for `Cc1ccc(NNC(=O)c2ccno2)cc1Cl`?
HCMV antiviral: -15; HCV inhibitor: 11µM*

Results for O=C(c1ccccn1)N(Cc1cccs1)C1(C(=O)NC2CCCCC2)CCCCC1 ?
Marburg entry inh: inconclusive; LASV entry inh: -13%; VACV mCherry inh: -4%; HCMV antiviral: 5; HCV inhibitor: 11µM*; VACV Venus inh: -8%

Results for COc1ccc(CNc2oc(COc3ccc(Cl)cc3)nc2C#N)cc1 ?
Marburg entry inh: -23%; LASV entry inh: 7%; VACV mCherry inh: inactive; HCMV antiviral: 34; HCV inhibitor: inconclusive; VACV Venus inh: -15%

What do the screens show for `COCCC1CCCCN1C(=O)c1cc(COc2ccc(-n3cncn3)cc2)on1` (stereo not drawn)?
Marburg entry inh: inconclusive; LASV entry inh: inconclusive; VACV mCherry inh: -20%; HCMV antiviral: -74*; HCV inhibitor: 10µM*; VACV Venus inh: -21%
